Screening results from PubChem BioAssay.
Shiga inhibitor = Shiga toxin inhibition; inhibition, % at 38.7 µM; actives 9.2% (n = 290,000); Vero cells, Shiga toxin protein synthesis inhibition reporter; in the data active = inhibition mostly above about 28%, no sharp cut-off; inactive = mostly below about 43%; also: 0% is about no effect
AMA1-RON2 inh = AMA1-RON2 (P. falciparum) interaction inhibition; AlphaScreen AMA1-biotinylated RON2 peptide binding; Potency, µM (series often up to 58.2 µM), for the others: top-dose activity change, negative = inhibition, hits mostly inhibitors; actives 0.2% (n = 360,000);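 also: potency is read from the fitted curve at half-maximal effect; 0% = vehicle wells and -100% = peptide control; nearly all actives have a fitted effect of over 45% in size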
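AMA1 (3D7) with his tag at 25 nM final met compounds first, then biotinylated RON2 peptide at 25 nM; detection used donor plus acceptor beads, 10 µg/mL apiece, read by AlphaScreen after 30 min at room temperature.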
Cycloheximide cs = affects cycloheximide protein synthesis inhibition readout, counter-screen; cell reporter, cycloheximide protein synthesis inhibition counterscreen; max response, %; actives 12% (n = 300,000); in the data active = max response mostly above about 13%, no sharp cut-off; inactive = mostly below about 14%; also: read at 38.3 µM for the half of the compounds with a filed dose; 0% is about no effect
Pf growth 48h = P. falciparum growth inhibition at 48 hours (one generation). actives 5.9% (n = 310,000). AID 504832. P. falciparum luciferase growth in erythrocytes, 48 h. Potency, µM (doses to about 28.7 µM), for inactives: at the top dose activity change, negative = inhibition, hits mostly inhibitors; also: potency is read from the fitted curve at half-maximal effect; % is scaled to controls: 0 for no effect and ±100 for the full control effect
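First compound was added to culture medium, then infected red cells at 0.1% parasitemia and 2% hematocrit (final). After incubation at 37 C under 5% CO2, luciferase detection reagent was dispensed and light output recorded.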
Pf growth 96h = inhibits malaria parasite growth, 96 h; Potency, µM (series often up to 28.7 µM), inactives show at the top dose activity change, negative = inhibition, actives largely listed as inhibitors; P. falciparum luciferase reporter growth, 96 h; actives 6.9% (n = 320,000); also: potency is read from the fitted curve at half-maximal effect; % is scaled to controls: 0 for no effect and ±100 for the full control effect
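96 h incubation, 37 C, 5% CO2, of luciferase-reporter P. falciparum-infected RBCs (2% hematocrit, 0.05% parasitemia final) with test compounds; endpoint luminescence.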
SARS PLP yeast = inhibitors of SARS-CoV papain-like protease in yeast; actives 0.19% (n = 330,000); S. cerevisiae expressing SARS-CoV PLpro, growth rescue; AID 485353; Potency, µM (top dose mostly 32.9 µM), for the others: at the top dose activity, positive = growth rescue, actives largely listed as activators; calls by dose curve; also: potency is read from the fitted curve at half-maximal effect; 0% is about no effect; nearly all actives have a fitted effect of over 55% in size
The depositor's hits bear a star; [ ] = dose if it differs, or a comment. A selection: hits, their analogues and other compounds. The true share with any hit is near 19%. Unless noted, calls follow the shape of the dose curve; as a rule, active = well fitted curve in the direction sought with a large enough effect; inconclusive = small, poorly fitted or top-dose-only effect, or another doubt; inactive = no such curve, though single readings can be large; an effect the other way counts as inactive or inconclusive.

How did COc1cc(/C=C\C(=O)NCc2ccc3c(c2)cc(C)n3C)cc(OC)c1OC do in these assays?
Shiga inhibitor: 23; AMA1-RON2 inh: -20%; Cycloheximide cs: -3; Pf growth 48h: 12µM*; Pf growth 96h: 7.4µM*; SARS PLP yeast: 1%

What do the screens show for `O=C(C1=C[C@H](c2coc3ccccc3c2=O)C[C@H](OCCCCO)O1)N1CCOCC1`?
Shiga inhibitor: -12; AMA1-RON2 inh: 20%; Cycloheximide cs: -3; Pf growth 48h: 66%; Pf growth 96h: 64%; SARS PLP yeast: 0%

How did CCc1cccc(CC)c1NC(=S)N(CCN(C)C)C(C)c1cccnc1 (stereo not drawn) do in these assays?
Shiga inhibitor: -1; AMA1-RON2 inh: 6%; Cycloheximide cs: 7; Pf growth 48h: 0%; Pf growth 96h: inconclusive; SARS PLP yeast: -6%

Results for CN(/N=C/c1ccc(Br)o1)C1=NS(=O)(=O)c2ccccc21 ?
Shiga inhibitor: -18; AMA1-RON2 inh: 0%; Cycloheximide cs: -3; Pf growth 48h: 0%; Pf growth 96h: inconclusive; SARS PLP yeast: 1%

What do the screens show for `CC(C)COC(=O)NCCCOC(=O)Nc1ccccc1`?
Shiga inhibitor: 16; AMA1-RON2 inh: 1%; Cycloheximide cs: 37*; Pf growth 48h: 38%; Pf growth 96h: inconclusive; SARS PLP yeast: -5%

What do the screens show for `O=C(O)CCc1ccc(S(=O)(=O)Nc2cc(C(F)(F)F)ccc2N2CCCC2)cc1`?
AMA1-RON2 inh: -3%; Pf growth 48h: 11%; Pf growth 96h: -6%; SARS PLP yeast: -1%

What do the screens show for `CCCN(CC1CCCO1)C(=O)CCc1nnc(-c2cc(C)on2)o1` (stereo not drawn)?
Shiga inhibitor: 51*; AMA1-RON2 inh: 11%; Cycloheximide cs: 16*; Pf growth 48h: 5%; Pf growth 96h: 79%; SARS PLP yeast: 0%

How did CCCCn1c(N)c(N(CC(C)C)C(=O)COC(=O)C2(c3ccccc3)CC2)c(=O)[nH]c1=O do in these assays?
AMA1-RON2 inh: 8%; Pf growth 48h: inconclusive; Pf growth 96h: inconclusive; SARS PLP yeast: 8%

Results for CCCOc1ccc(/C=C/C(=O)N2CCOCC2)cc1 ?
Shiga inhibitor: 61*; AMA1-RON2 inh: -4%; Cycloheximide cs: 56*; Pf growth 48h: 78%; Pf growth 96h: -4%; SARS PLP yeast: -2%

How did Cc1ccc(NC(=O)C(=O)NCC2OCCc3ccccc32)cc1 (stereo not drawn) do in these assays?
Shiga inhibitor: 11; AMA1-RON2 inh: -1%; Cycloheximide cs: 7; Pf growth 48h: 43%; Pf growth 96h: 13%; SARS PLP yeast: -1%

Results for Cc1c[nH]c2cccc(OCC(CNC(C)(C)C)OC(=O)c3ccccc3)c12 (stereo not drawn) ?
Shiga inhibitor: -2; AMA1-RON2 inh: -20%; Cycloheximide cs: -4; Pf growth 48h: inconclusive; Pf growth 96h: inconclusive; SARS PLP yeast: 1%

How did CCc1ccccc1NC(=O)c1ccccc1Sc1ccc([N+](=O)[O-])cc1Cl do in these assays?
Shiga inhibitor: -9; AMA1-RON2 inh: 1%; Cycloheximide cs: -3; Pf growth 48h: 12µM*; Pf growth 96h: -17%; SARS PLP yeast: -13%

How did CCc1nc(-c2ccc(-c3ccc(OC)cc3)nc2OC)no1 do in these assays?
Shiga inhibitor: active; AMA1-RON2 inh: 9%; Cycloheximide cs: 40*; Pf growth 48h: 76%; Pf growth 96h: -2%[5.75 µM]; SARS PLP yeast: -7%

Results for Cc1cc2nc(-c3ccc(SCc4ccccc4C#N)nc3)[nH]c2cc1C ?
Shiga inhibitor: 46*; AMA1-RON2 inh: 11%; Cycloheximide cs: 34*; Pf growth 48h: 0%; Pf growth 96h: 0%; SARS PLP yeast: 7%

Results for Cc1ccccc1C(=O)NNC(=O)c1cc(N)cc([N+](=O)[O-])c1 ?
Shiga inhibitor: -1; AMA1-RON2 inh: -7%[11.6 µM]; Cycloheximide cs: -2; Pf growth 48h: 21%; Pf growth 96h: 31%; SARS PLP yeast: -8%

How did Cn1nnnc1Sc1ncnc2scc(-c3cccc4c3sc3ccccc34)c12 do in these assays?
SARS PLP yeast: 15%

What do the screens show for `C[C@@H](NC(=O)c1nc[nH]c1C(=O)NCc1ccccc1)c1ccccc1`?
AMA1-RON2 inh: 105%; Pf growth 48h: -5%; Pf growth 96h: inconclusive; SARS PLP yeast: -2%

Results for Cc1ccccc1-c1nc(-c2ccc(NC(=O)c3ccc4c(c3)OCO4)cc2)no1 ?
Shiga inhibitor: 81*; AMA1-RON2 inh: 1%; Cycloheximide cs: 38*; Pf growth 96h: 52%; SARS PLP yeast: -8%

Results for CCOC(=O)c1cc2c(=O)n3ccccc3nc2n(Cc2ccco2)c1=NC(=O)c1ccc(Br)cc1 ?
Shiga inhibitor: 6; Cycloheximide cs: -4

Results for O=C(CN(Cc1ccco1)S(=O)(=O)c1cccs1)Nc1ccccc1C(F)(F)F ?
Shiga inhibitor: 42*; AMA1-RON2 inh: -1%; Cycloheximide cs: 24*; Pf growth 48h: -6%; Pf growth 96h: inconclusive; SARS PLP yeast: 6%

What do the screens show for `CC(C)NC(=O)NC(=O)CN1c2cccc3cccc(c23)S1(=O)=O`?
Shiga inhibitor: -6; AMA1-RON2 inh: 14%; Cycloheximide cs: -2; Pf growth 48h: 9%; Pf growth 96h: 10%; SARS PLP yeast: 1%

How did O=C(/C=C/c1ccccc1)Nc1ccc2c(c1)OCCO2 do in these assays?
Shiga inhibitor: 30; AMA1-RON2 inh: -2%; Cycloheximide cs: 25*; Pf growth 48h: 73%; Pf growth 96h: inconclusive; SARS PLP yeast: -4%

Results for Cc1cccc(C)c1OCc1cc(C(=O)NC2CCC(O)CC2)no1 (stereo not drawn) ?
Shiga inhibitor: 46; AMA1-RON2 inh: -13%; Cycloheximide cs: 12; Pf growth 48h: -9%; Pf growth 96h: inconclusive; SARS PLP yeast: 0%

Results for CCC(=O)Nc1ccc2c(c1)ncn2-c1ccccc1C ?
Shiga inhibitor: 14; AMA1-RON2 inh: 2%; Cycloheximide cs: -3; Pf growth 48h: -28%; Pf growth 96h: inactive; SARS PLP yeast: 0%

What do the screens show for `CCCC(NC(=S)NCC1CCCO1)C12CC3CC(CC(C3)C1)C2` (stereo not drawn)?
Shiga inhibitor: -8; AMA1-RON2 inh: 30%; Cycloheximide cs: -2; Pf growth 48h: 2.6µM*; Pf growth 96h: -1%; SARS PLP yeast: 3%

What do the screens show for `COc1ccccc1CCCNC(=O)C1CCC(=O)N(Cc2ccccc2F)C1` (stereo not drawn)?
Shiga inhibitor: 100*; AMA1-RON2 inh: 12%; Cycloheximide cs: 41*; Pf growth 48h: 14%; Pf growth 96h: inconclusive; SARS PLP yeast: 3%

How did CC(C)(C)OC(=O)N1CCC(CC2CC(c3cccc(Br)c3)=NO2)(C(=O)NCC2CCCCC2)CC1 (stereo not drawn) do in these assays?
Shiga inhibitor: 26; AMA1-RON2 inh: -25%; Cycloheximide cs: 13*; Pf growth 48h: inconclusive; Pf growth 96h: inconclusive; SARS PLP yeast: 1%
